Rows were chosen to be rich in hits. Some 4.7% of all compounds tested hit in one or more screens of this group.
D1 agonist: agonists of human D1 dopamine receptor | P21728 | HEK293 T-REx D1 cells, calcium flux, agonist mode | activation, % at 2 µM | actives 1% (n = 360,000); in the data active means activation above about 30%; further: 0% is about no effect
Target sequence (P21728 whole entry, looked up): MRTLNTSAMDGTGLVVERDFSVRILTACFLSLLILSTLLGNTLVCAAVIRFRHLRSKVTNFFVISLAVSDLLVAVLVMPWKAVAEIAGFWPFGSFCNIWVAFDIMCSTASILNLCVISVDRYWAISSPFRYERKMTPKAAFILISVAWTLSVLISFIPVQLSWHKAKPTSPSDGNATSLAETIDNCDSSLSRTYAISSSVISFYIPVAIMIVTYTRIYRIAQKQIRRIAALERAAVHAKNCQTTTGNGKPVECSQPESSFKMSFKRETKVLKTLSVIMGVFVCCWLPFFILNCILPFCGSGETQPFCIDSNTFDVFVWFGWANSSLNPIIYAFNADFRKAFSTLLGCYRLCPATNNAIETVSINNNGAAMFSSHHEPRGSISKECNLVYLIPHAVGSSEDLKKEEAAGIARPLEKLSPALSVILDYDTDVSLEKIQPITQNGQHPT
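Tetracycline-induced HEK293 TREx D1 cells, force-coupled to calcium signalling, were dye-loaded with a no-wash calcium kit. Compound was pin-added after a 10 s baseline. Fluorescence was read kinetically at 1 cycle/s for 180 s, with calcium rises flagged as agonism.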
TRHR enhancer-1: TRH receptor (human) allosteric enhancement | enhancement, % at 2 µM | actives 0.66% (n = 360,000) | P34981 | TRHR cells, fluo-8 calcium fluorescence, EC20 TRH enhancement; in the data active means enhancement above about 30%; further: 0% is about no effect
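TRHR-expressing cells loaded with fluo-8 calcium dye were read kinetically (ex 480/em 530) during compound addition, then stimulated with an EC20 of TRH (10 nM final). Enhancement of the Gq-mediated intracellular calcium response was scored.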
TRHR agonist-1: activates the human TRH receptor | P34981 | TRHR cells, calcium flux fluo-8, FDSS agonist mode | activation, % at 2 µM | actives 0.18% (n = 360,000); in the data active means activation above about 30%; further: 0% is about no effect
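TRHR-expressing cells loaded with fluo-8 calcium dye; 23 nL library compound pin-transferred, kinetic FDSS fluorescence (Ex 480/Em 530) recorded about 180 s for agonist-induced calcium release, before a 10 nM TRH EC20 addition for potentiator mode.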
D1 potentiator: potentiators of human D1 dopamine receptor. HEK293 TREx D1 cells, calcium flux, dopamine EC20 potentiation. potentiation, % at 10 µM. AID 504651. actives 0.036% (n = 360,000). P21728; in the data active means potentiation above about 30%; further: 0% is about no effect
D1 antagonist: human D1 dopamine receptor antagonism | P21728 | HEK293 TREx D1 cells, calcium flux, dopamine EC80; active compounds read low | activity change, negative = inhibition, % at 10 µM | actives 3.2% (n = 360,000) | AID 504652; in the data active means activity change below about -30%; further: on the % scale 0 is the no-effect control and ±100 the full control effect
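After overnight tetracycline induction at 30 C, force-coupled D1 HEK293 cells took up a no-wash calcium dye at room temperature. Compounds were added and monitored 180 s, and the response to EC80 dopamine was then recorded.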
TRHR enhancer-2: confirmation of human TRH receptor allosteric enhancers; TRH receptor cell assay, enhancer confirmation qHTS; shares compounds with TRHR enhancer-1; activity change, negative = inhibition, % at 46.1 µM; 970 tested, under 10 active;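 further: compound effect scored on response to added TRH at EC20 of 10 nM; 0% is about no effect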
TRHR agonist-2: confirmation of human TRH receptor agonists. Potency, µM (highest dose often 46.1 µM), without a hit: top-dose activation, most hits filed as activators. shares compounds with TRHR enhancer-1. TRHR-expressing cells, agonist activation read-out. actives 8% (n = 970); further: potency means the concentration at half of the fitted maximal effect; 0% is about no effect; nearly all actives have a fitted effect of over 75% in size
* hit, by the source's call; ? = inconclusive; nt = no result given. Unless noted, the call rests on the fitted dose curve; in most records, active means well fitted curve in the direction sought with a large enough effect; inconclusive means small, poorly fitted or top-dose-only effect, or another doubt; inactive means no such curve, though single readings can be large; an effect the other way counts as inactive or inconclusive.

SMILES | D1 agonist | TRHR enhancer-1 | TRHR agonist-1 | D1 potentiator | D1 antagonist | TRHR enhancer-2 | TRHR agonist-2
Cc1ccc(C)c(C(C)NC(=S)NC2CCCCC2)c1 (stereo not drawn) | 16.6 | -4.8 | 0.9 | -2.0 | -2.5 | nt | nt
Cc1c(NC(=O)CN2C(=O)NC(C)(c3ccccc3)C2=O)c(=O)n(-c2ccccc2)n1C (stereo not drawn) | 2.7 | 48.4* | 0.4 | -4.9 | -31.6* | -2.2 | -0.2%
Cc1ccc(CSc2nc3ccc(NC(=O)COc4ccccc4)cc3s2)cc1 | 2.7 | 5.1 | 1.0 | 1.6 | 15.9 | nt | nt
O=C(Nc1ccccc1C(F)(F)F)c1ccc(F)c(S(=O)(=O)N2CCc3ccccc3C2)c1 | 1.2 | -7.1 | 0.5 | 2.1 | 9.7 | nt | nt
CCOC(=O)C1CCCN(c2nc3ccccc3nc2C(C#N)C(=O)OC(C)C)C1 (stereo not drawn) | 3.5 | -7.4 | 42.4* | -4.0 | 6.6 | 0.8 | ?
CN(Cc1nc(-c2ccc(Cl)cc2)no1)S(=O)(=O)c1ccccc1 | 2.8 | -0.7 | 1.8 | 0.1 | -6.2 | nt | nt
Cc1cc(C(=O)Nc2c(C)nn(Cc3ccc(F)cc3)c2C)on1 | 6.7 | -4.3 | -1.0 | nt | 4.6 | nt | nt
CC1(C)CC(=O)C(C=Nc2ccc(C(=O)c3ccccc3)cc2N=CC2=C(O)CC(C)(C)CC2=O)=C(O)C1 | 86.2* | -2.6 | 26.7 | -0.5 | -14.1 | -4.5 | 1.9%
Cc1ccccc1OCC(O)CN1CCCCC1 (stereo not drawn) | 5.9 | 43.1* | -0.5 | -0.3 | -8.8 | -5.0 | 0.9%
Cc1ccc(NC(=O)c2ccc(OC(=O)c3ccco3)cc2)cc1 | 0.7 | -12.0 | 1.3 | -3.2 | -1.7 | nt | nt
c1ccc(Oc2ccc(-c3ccnc4ncnn34)cc2)cc1 | 2.8 | 48.0* | -1.9 | 0.7 | 1.5 | -6.7 | 0.4%
COc1ccccc1N(CC(=O)NCc1cccnc1)S(C)(=O)=O | 1.4 | 48.0* | 0.2 | -1.2 | 20.2 | 8.4 | 0.9%
COC(=O)c1ccccc1Oc1cnc2ccccc2n1 | -0.1 | -0.2 | -0.5 | -10.1 | -10.7 | nt | nt
COc1ccc(OC)c(NC(=O)c2cc3c(=O)n4cccc(C)c4nc3n2C)c1 | 4.1 | 2.9 | 0.1 | 1.8 | -13.7 | nt | nt
CC1CCN(Cc2c(C(=O)N/N=C/c3ccc(C(C)C)cc3)nnn2-c2nonc2N)CC1 | -0.1 | 52.1* | 0.9 | 13.8 | 22.2 | 3.8 | 1.8%
COc1ccccc1NC(=O)c1cc(S(=O)(=O)NCc2ccccc2)ccc1F | 3.4 | -2.8 | -2.7 | -5.0 | -0.5 | nt | nt
CN1OCC(S(=O)(=O)c2ccccc2)C1c1ccccc1 (stereo not drawn) | 1.9 | 44.2* | 0.3 | 0.1 | -9.5 | 8.1 | 2.7%
COC(=O)c1nnn(-c2nc(N(C)C)nc(N(C)C)n2)c1C | 18.8 | 56.8* | -1.0 | -4.4 | -11.5 | -4.0 | -0.5%
COc1ccc(CCNC(=O)C(=O)NCC2OCCN2S(=O)(=O)c2ccc3c(c2)OCCO3)cc1 (stereo not drawn) | -0.1 | 8.9 | 0.1 | 4.5 | 10.2 | nt | nt
CC1CCN(C(=O)CN2CCSc3ccc(S(=O)(=O)N(C)C)cc32)CC1 | 0.7 | -9.4 | 0.5 | 0.5 | 26.5 | nt | nt
CCCOC1CCCN(C(=O)CCc2nnc(-c3ccc4c(c3)OCO4)o2)C1 (stereo not drawn) | 1.2 | -0.2 | -0.4 | 3.0 | -15.0 | nt | nt
S=C(Nc1ccc(Br)cc1)N1CCCC1 | 4.5 | 41.3* | 0.0 | -1.9 | -8.8 | -2.8 | -0.4%
CCCNc1ncnc2onc(C)c12 | 4.4 | 12.8 | 0.1 | 3.1 | -0.9 | nt | nt
O=C(/C=C/c1cn(CC(O)CN2CCCCC2)c2ccccc12)c1cccs1 (stereo not drawn) | 46.2* | 6.7 | 35.9* | -7.0 | -0.4 | 4.9 | ?
Cc1cccc(N(C(=O)c2csnn2)C(C(=O)NC2CCCCC2)c2ccncc2)c1 (stereo not drawn) | -0.2 | 54.5* | -0.1 | -1.9 | 12.1 | -9.3 | 0.7%
Cc1ccccc1OCC(O)CN1CCN(c2ccc(Cl)cc2)CC1 (stereo not drawn) | 5.2 | 51.1* | 1.2 | -11.6 | -25.8 | 3.8 | -0.5%
COc1ccccc1NC(=S)N(Cc1cccs1)C1CCCC1 | -0.3 | 2.7 | -0.4 | -0.8 | -3.9 | nt | nt

Compound activity (PubChem)
